Data as given in PubChem BioAssay (EPA / NIEHS).
Activity calls are given as the source filed them. Rule for the calls: active = hit-call score of the fitted dose curve at least 0.9, where 1 is the maximum; inactive = score below 0.9.

Key:
[1] = read-out: C-C motif chemokine 2 (Homo sapiens) (UniProt P13500); assay: BSK_KF3CT_MCP1: BioMAP Diversity Plus: KF3CT Assay for Monocyte Chemoattractant Protein 1 (MCP1/CCL2) Biomarker Activity (AID 2283073); settings: primary human keratinocytes with fibroblasts; actives raise or lower the signal
Method in brief: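 Human keratinocyte plus foreskin fibroblast primary co-culture exposed to chemical for 24 h. MCP-1 levels measured by ELISA. Bidirectional curve fitting relative to DMSO negative control as baseline.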

[2] = read-out: Matrix Metallopeptidase 9 (MMP9), MMP9 (gene 4318); assay: BSK_KF3CT_MMP9: BioMAP Diversity Plus: KF3CT Assay for Matrix Metallopeptidase 9 (MMP9) Biomarker Activity (AID 2283074); settings: primary human keratinocytes with fibroblasts; actives raise or lower the signal;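 for AC50: MMP9 protein level quantified by ELISA in the co-culture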
Method in brief: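 MMP-9 quantified by ELISA after 24 h chemical treatment of primary human skin keratinocyte/fibroblast co-cultures; gain or loss fitted against DMSO, with parallel SRB staining (0.1% SRB, 560 nm) for overt cytotoxicity.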

[3] = read-out: urokinase plasminogen activator (uPA), PLAU (gene 5328); assay: BSK_KF3CT_uPA: BioMAP Diversity Plus: KF3CT Assay for urokinase plasminogen activator (uPA) Biomarker Activity (AID 2283075); settings: primary human keratinocytes with fibroblasts; actives raise or lower the signal
Method in brief: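 ELISA read-out of uPA 24 h after dosing human skin keratinocytes co-cultured with foreskin fibroblasts. Signal change fitted both ways relative to DMSO; sulforhodamine B on parallel cultures marks overt cytotoxicity.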

CD40, CD40 (gene 958) = assay: BSK_LPS_CD40: BioMAP Diversity Plus: LPS Assay for CD40 Biomarker Activity (AID 2283076); settings: primary human HUVEC with PBMC; actives raise or lower the signal
Method in brief: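 Primary human umbilical vein endothelial cells co-cultured with peripheral blood mononuclear cells, LPS-stimulated, were dosed with chemical and read 24 h later. CD40 levels were measured by ELISA and fitted bidirectionally against DMSO as negative control and baseline.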

[4] = read-out: E-selectin (Homo sapiens) (UniProt P16581); assay: BSK_LPS_Eselectin: BioMAP Diversity Plus: LPS Assay for Eselectin Biomarker Activity (AID 2283077); settings: primary human HUVEC with PBMC; actives raise or lower the signal
Method in brief: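 Human umbilical vein endothelial cells co-cultured with peripheral blood mononuclear cells under LPS stimulation; E-selectin measured by ELISA 24 h after chemical dosing. Activity fitted bidirectionally against DMSO as negative control and baseline.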

[5] = read-out: Interleukin-8 (IL8), CXCL8 (gene 3576); assay: BSK_LPS_IL8: BioMAP Diversity Plus: LPS Assay for Interleukin-8 (IL8) Biomarker Activity (AID 2283078); settings: primary human HUVEC with PBMC; actives raise or lower the signal
Method in brief: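 Human umbilical vein endothelial cells co-cultured with PBMC were stimulated with LPS; IL-8 levels were measured by ELISA 24 h after chemical dosing. Activity was fitted bidirectionally against DMSO as negative control and baseline.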

[6] = BSK_LPS_SRB: Viability Assessment in the BioMAP Diversity Plus: LPS Assay (AID 2283079); settings: primary human HUVEC with PBMC;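 note: total protein by sulforhodamine B absorbance as a cytotoxicity measure; measured one day after compound addition; fitted in both directions against DMSO so loss or gain of signal counts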
Method in brief: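 Human umbilical vein endothelial cells co-cultured with PBMC (LPS system) were dosed for 24 h. Total protein was stained with 0.1% sulforhodamine B after 10% TCA fixation, read at 560 nm, and fitted bidirectionally against DMSO baseline.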

[7] = read-out: Interleukin-1 alpha (IL1a), IL1A (gene 3552); assay: BSK_LPS_IL1a: BioMAP Diversity Plus: LPS Assay for Interleukin-1 alpha (IL1a) Biomarker Activity (AID 2283080); settings: primary human HUVEC with PBMC; actives raise or lower the signal
Method in brief: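 Human umbilical vein endothelial cells co-cultured with peripheral blood mononuclear cells were LPS-stimulated and exposed to test chemicals for 24 h. IL-1 alpha was quantified by ELISA, with bidirectional curve fitting against DMSO as the negative control and baseline.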

[8] = read-out: Monocyte Chemoattractant Protein-1 (MCP1), CCL2 (gene 6347); assay: BSK_LPS_MCP1: BioMAP Diversity Plus: LPS Assay for Monocyte Chemoattractant Protein-1 (MCP1) Biomarker Activity (AID 2283081); settings: primary human HUVEC with PBMC; actives raise or lower the signal;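 for AC50: co-culture stimulated with LPS; secreted MCP-1 protein quantified by ELISA in culture supernatant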
Method in brief: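 HUVEC plus PBMC co-culture (human primary cells, LPS system) exposed to test chemical for 24 h; MCP-1 measured by ELISA. Bidirectional curve fitting against DMSO baseline; parallel SRB total-protein staining flags overt cytotoxicity.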

[9] = BSK_LPS_PGE2: BioMAP Diversity Plus: LPS Assay for Prostaglandin E2 (PGE2) Biomarker Activity (AID 2283082); settings: primary human HUVEC with PBMC; actives raise or lower the signal;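 for AC50: secreted prostaglandin E2 measured by ELISA in LPS-stimulated co-culture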
Method in brief: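 ELISA read-out of PGE2 from human umbilical vein endothelial cells co-cultured with peripheral blood mononuclear cells under LPS, 24 h post-dose. Gain or loss of signal scored relative to DMSO baseline.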

Measured: AC50

Sequence of E-selectin (Homo sapiens) (P16581 whole entry, looked up): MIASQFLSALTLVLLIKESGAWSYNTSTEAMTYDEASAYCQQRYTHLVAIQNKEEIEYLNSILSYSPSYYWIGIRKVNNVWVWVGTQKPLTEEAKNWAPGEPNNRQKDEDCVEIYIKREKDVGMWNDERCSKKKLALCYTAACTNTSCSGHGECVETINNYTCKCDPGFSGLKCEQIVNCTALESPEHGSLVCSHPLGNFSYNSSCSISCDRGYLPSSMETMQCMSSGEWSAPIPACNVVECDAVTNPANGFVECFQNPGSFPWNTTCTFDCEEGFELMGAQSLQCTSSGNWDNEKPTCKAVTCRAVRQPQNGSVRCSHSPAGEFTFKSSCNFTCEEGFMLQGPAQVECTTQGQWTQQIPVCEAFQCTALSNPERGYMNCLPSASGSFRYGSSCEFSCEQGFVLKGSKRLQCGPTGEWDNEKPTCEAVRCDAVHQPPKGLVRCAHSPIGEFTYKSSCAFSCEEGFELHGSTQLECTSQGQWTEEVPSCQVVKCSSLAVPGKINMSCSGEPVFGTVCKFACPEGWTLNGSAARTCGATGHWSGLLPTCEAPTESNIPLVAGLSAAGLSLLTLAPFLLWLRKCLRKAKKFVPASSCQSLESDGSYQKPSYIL

CCCCC(CC)CO (configuration not stated)
inactive: all assays above

CC(=O)[C@@]1(O)CC[C@H]2[C@@H]3CCC4=CC(=O)CC[C@]4(C)[C@H]3CC[C@@]21C
inactive: all assays above

CCCCCCC(C=O)=Cc1ccccc1
active: [5] 30.2 µM | [6] 29.3 µM | [9] 15.3 µM
not listed: [7] | [8]
inactive: all other assays above

O=C(NS(=O)(=O)/C=C/c1cccs1)c1ccc(F)cc1Br
active: CD40, CD40 (gene 958) 0.451 µM
not listed: [7] | [8]
inactive: all other assays above

CC(=O)CC(c1ccccc1)c1c(O)c2ccccc2oc1=O (configuration not stated)
not listed: [7] | [8]
inactive: all other assays above

Cc1cn([C@H]2C=C[C@@H](CO)O2)c(=O)[nH]c1=O
not listed: [6] | [8]
inactive: all other assays above

C/C=C/c1ccc(OC)cc1
active: [8] 13.8 µM
not listed: [7]
inactive: all other assays above

C/C=C/C=C/C(=O)O
not listed: [1] | [7]
inactive: all other assays above

CN(C)CCCN(C)CCCN(C)C
not listed: CD40, CD40 (gene 958)
inactive: all other assays above

O=C(O)CC(O)(CC(=O)O)C(=O)O
not listed: [7] | [8]
inactive: all other assays above

O=C1CCCCC1
not listed: [7] | [8]
inactive: all other assays above

Cc1cc(SC2=C(O)C[C@@](CCc3ccc(N)cc3)(C(C)C)OC2=O)c(C(C)(C)C)cc1CO
not listed: [7] | [8]
inactive: all other assays above

CC(C)(C)c1ccccc1
not listed: [7] | [8]
inactive: all other assays above

CCCC(=O)O
not listed: [7] | [8]
inactive: all other assays above

CC(C)OC(=O)C(C)(C)Oc1ccc(C(=O)c2ccc(Cl)cc2)cc1
active: CD40, CD40 (gene 958) 29.4 µM | [5] 32 µM | [6] 27.8 µM
not listed: [7] | [8]
inactive: all other assays above

CC(C)c1cccc(C(C)C)c1
not listed: [7] | [8]
inactive: all other assays above

O=[Si]=O
not listed: [1] | [7] | [8]
inactive: all other assays above

OCC(O)CO
not listed: [7] | [8]
inactive: all other assays above

COc1ccc(C(=O)Nc2nc3ccccc3c(NCc3ccccc3)c2C#N)cc1
active: CD40, CD40 (gene 958) 3.97 µM
not listed: [7] | [8]
inactive: all other assays above

CC(=O)OC1CC(C)OC(C)O1 (configuration not stated)
not listed: [7] | [8]
inactive: all other assays above

O=C(O)CN(CC(=O)O)CC(=O)O
not listed: [7] | [8]
inactive: all other assays above

Cc1ccc(C(C)(C)C)c(O)c1
active: [9] 3.09 µM
not listed: [7] | [8]
inactive: all other assays above

CC(=O)S[C@H](C(=O)N[C@H]1Cc2ccccc2[C@H]2CCC[C@@H](C(=O)O)N2C1=O)C(C)C
not listed: [7] | [8]
inactive: all other assays above

CCCCC(CC)COP(=O)(OCC(CC)CCCC)OCC(CC)CCCC (configuration not stated)
active: [5] 5.39 µM
not listed: [7] | [8]
inactive: all other assays above

CN(C)CCCN1c2ccccc2Sc2ccc(Cl)cc21
inactive: [1] | [4] | [9]
active: [2] 31.6 µM | [3] 30.3 µM | CD40, CD40 (gene 958) 25.3 µM | [5] 23.9 µM | [6] 24.9 µM

CS(=O)(=O)c1ccc([C@@H](C[C@H]2CCC(=O)C2)C(=O)Nc2cnccn2)cc1Cl
not listed: [7] | [8]
inactive: all other assays above

CCc1cc(C2=C(C(=O)O)N(c3ccccc3C(F)(F)F)S(=O)(=O)c3ccccc32)cc2c1OCO2
not listed: [7] | [8]
inactive: all other assays above

CCCCc1nc2cccnc2n1Cc1ccc(-c2ccccc2-c2nnn[nH]2)cc1
active: [2] 0.0268 µM
not listed: [7] | [8]
inactive: all other assays above

CC(N)=O
not listed: [7]
inactive: all other assays above

CC(COCC(C)OC(=O)c1ccccc1)OC(=O)c1ccccc1 (configuration not stated)
not listed: [7] | [8]
inactive: all other assays above

COC(=O)[C@H]1[C@H]2C[C@@H]3c4[nH]c5cc(OC)ccc5c4CCN3C[C@H]2C[C@@H](OC(=O)c2cc(OC)c(OC)c(OC)c2)[C@@H]1OC
active: CD40, CD40 (gene 958) 23.5 µM | [6] 21.8 µM
not listed: [7] | [8]
inactive: all other assays above

Cc1c(C)c2c(c(C)c1O)CCC(C)(COc1ccc(CC3SC(=O)NC3=O)cc1)O2 (configuration not stated)
active: [1] 15.1 µM | [2] 12.7 µM | [3] 12 µM | CD40, CD40 (gene 958) 28.7 µM | [4] 30.3 µM | [5] 32.1 µM | [6] 26.3 µM | [9] 32.5 µM
